# Where “and” joins values, the source holds several entries; their conditions need not be identical. Equal entries are not always repeated. Calls of active or inactive are those of the source. Rule as the data show it, unless noted: active = parasite load remaining mostly below about 12% (no sharp cut-off); inactive = mostly above about 10%.
# Tests used:
# [1] = P. berghei load reduction in hepatocytes – cell-based, HepG2, luciferase luminescence, HepG2 viability, primary screen (AID 624349);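 also: 100% = mean of DMSO negative control wells on the same plate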; settings: P. berghei liver stage in HepG2, luciferase luminescence, concentration not given here; parasite load remaining: stronger effect = lower value; viability: measured here: HepG2 viability without parasites
# [2] = Wnt pathway potentiators raising nuclear beta-catenin – imaging, WNT3A-conditioned medium, mouse C2C12, NPC library, primary screen (AID 1117326; in the data active = nuclear beta-catenin stimulation mostly above about 4.2%, no sharp cut-off; inactive = mostly below about 10%); settings: stronger effect = higher value
# [3] = stimulators of insulin release from INS-1E, primary screen, cell-based, 5 mM glucose, NPC library (AID 1117329;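 active = compound raises insulin release from rat beta cells at 5 mM glucose, no numeric limit stated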); settings: rat INS-1E insulin secretion, at 10 µM, stronger effect = higher value
# [4] = growth inhibition of GSK3B-pretreated HCT116 cells – cell-based, CellTiter-Glo, 0.2 to 20 µM (AID 1117336;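 active = compounds lowering colon cancer cell viability after pretreatment blocking the GSK3B kinase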); settings: HCT116 viability after GSK3B inhibitor, at 20 µM, stronger effect = higher value
# [5] = inhibition of endothelial tube formation, primary screen, imaging, VEGF stimulated, CD31 staining, tube area, NPC library (AID 1117340;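 active = compound that reduces growth-factor-driven endothelial tube area in a mixed cell culture, no cutoff stated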); settings: VEGF-stimulated ADSC/ECFC co-culture, at 10 µM, stronger effect = higher value
# [6] = GLP1 release stimulators, primary, NCI-H716, NPC library (AID 1117341;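 active = compound raises GLP1 secretion from the human gut endocrine cells, with no numeric limit stated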); settings: NCI-H716 cells, at 10 µM, stronger effect = higher value
# [7] = HCT116 colon cancer cell growth inhibition, primary screen, CellTiter-Glo luminescence, NPC library (AID 1117342;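 active = compounds that lower survival of HCT116 colon cancer cells in the luminescence readout, no numeric limit stated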); settings: at 20 µM (top of the series)
# [8] = reduced SW480 viability measured with CellTiter-Glo, NPC library, primary (AID 1117343;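 active = compounds that lower viability of the colon cancer cells in the luminescence readout, with no numeric limit stated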); settings: CellTiter-Glo luminescence; at 20 µM (top of the series)
# [9] = NPC library primary testing for decreased DLD-1 cell viability via CellTiter-Glo (AID 1117346;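 active = compounds that lower survival of DLD-1 colon cancer cells in the luminescence readout, no cutoff given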); settings: DLD-1 viability, CellTiter-Glo luminescence; at 20 µM (top of the series)
# [10] = target: 6-phosphogluconate dehydrogenase, decarboxylating (Homo sapiens) (UniProt P52209); assay: inhibition of human phosphogluconate dehydrogenase – biochemical, recombinant enzyme, NADPH absorbance, primary screen (AID 1159550;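 active = at least 20% inhibition of 6-phosphogluconate dehydrogenase activity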); settings: recombinant 6PGD, NADPH absorbance 341 nm; at 10 µM; stronger effect = higher value
# Sequence of 6-phosphogluconate dehydrogenase, decarboxylating (Homo sapiens) (P52209 whole entry, looked up): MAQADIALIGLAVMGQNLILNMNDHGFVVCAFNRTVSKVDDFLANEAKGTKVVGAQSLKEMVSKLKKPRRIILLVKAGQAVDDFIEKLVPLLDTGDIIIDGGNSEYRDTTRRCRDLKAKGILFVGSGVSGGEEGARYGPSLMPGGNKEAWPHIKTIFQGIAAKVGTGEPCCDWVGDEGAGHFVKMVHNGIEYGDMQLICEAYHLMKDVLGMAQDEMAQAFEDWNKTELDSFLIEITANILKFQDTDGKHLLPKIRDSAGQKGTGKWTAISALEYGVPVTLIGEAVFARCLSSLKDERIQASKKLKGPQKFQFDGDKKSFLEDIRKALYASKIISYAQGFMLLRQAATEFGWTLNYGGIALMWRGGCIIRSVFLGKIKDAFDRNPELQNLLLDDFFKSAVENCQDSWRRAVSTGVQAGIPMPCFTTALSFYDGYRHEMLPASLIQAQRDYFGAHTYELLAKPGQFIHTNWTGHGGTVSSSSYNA
# [11] = system: Hepatitis C virus NS3 helicase; assay: blockers of NS3h binding to ssDNA – biochemical, fluorescence polarization, LOPAC1280 library, primary screen (AID 687035; in the data active = inhibition above about 37%); settings: Purified HCV NS3 helicase, Cy5-dT15 ssDNA binding fluorescence polarization; stronger effect = higher value; concentration not given here
# [12] = compounds altering Cy5-DNA-NS3h complex signal – biochemical, LOPAC1280, artefact control for HCV NS3 helicase inhibitor project (AID 687037; call rule not given here); settings: Cy5-DNA-NS3h complex fluorescence interference counterscreen
Structure (SMILES),parasite load remaining [1],viability [1],nuclear beta-catenin stimulation ([2]; at 10 µM),"nuclear beta-catenin stimulation ([2]; stimulation, at 2 µM)",insulin secretion stimulation [3],viability decrease [4],tube area decrease [5],GLP1 secretion stimulation [6],inhibition of viability [7],viability decrease (inhibition) [8],viability decrease (inhibition) [9],inhibition [10],inhibition [11],fluorescence ratio (interference) [12]
Nc1ccc(S(=O)(=O)Nc2ccccn2)cc1,73.3% (inactive) and 71.4% (inactive) and 46.1% (inactive),93.8% and 68.3% and 99%,-0.3% (inactive),1%,-2.8% (inactive),-1.3% (inactive),7.9% (inactive),-3.8% (inactive),-12% (inactive),17.6% (inactive),-7.25% (inactive),4.06% (inactive),,
CCOc1ccc(Cc2nccc3cc(OCC)c(OCC)cc23)cc1OCC,28.9% (inactive) and 13.1% (inactive),78.6% and 42.8%,1.8% (inactive),7.1%,1.2% (inactive),-83% (inactive),39.2% (inactive),4.1% (inactive),69.1% (active),97.9% (active),62.3% (active),-5.46% (inactive),,
Nc1ccc(S(N)(=O)=O)cc1,105% (inactive) and 77.1% (inactive) and 50.7% (inactive),101% and 73.5% and 90.2%,0.6% (inactive),0.5%,-1.2% (inactive),3.9% (inactive),-8.1% (inactive),2.3% (inactive),-0.4% (inactive),6.8% (inactive),25.1% (inactive),7.71% (inactive),,
CNC1(C)C2CCC(C2)C1(C)C (stereo not given),95.9% (inactive) and 84% (inactive),76% and 101%,0.3% (inactive),-2.6%,3.5% (inactive),-6% (inactive),-1.8% (inactive),4.9% (inactive),15.7% (inactive),8.7% (inactive),1.8% (inactive),-9.67% (inactive),0% (inactive),0.9 (inactive)
O=C1OC(c2ccc(O)cc2)(c2ccc(O)cc2)c2ccccc21,95% (inactive) and 84.8% (inactive),73.9% and 95.1%,1.3% (inactive),0%,11.5% (inactive),31.1% (inactive),14.1% (inactive),11.8% (inactive),12% (inactive),80.7% (active),43.5% (inactive),-2.11% (inactive),,
CCOC(=O)C(C)(C)Oc1ccc(Cl)cc1,56.5% (inactive) and 51.6% (inactive),100% and 144%,0% (inactive),1.6%,-0.8% (inactive),-28.2% (inactive),-5.8% (inactive),-1.1% (inactive),-9.77% (inactive),7.5% (inactive),-40.7% (inactive),-1.28% (inactive),-5% (inactive),1 (inactive)
NC(=O)NO,113% (inactive) and 59.4% (inactive),74.6% and 101%,-0.1% (inactive),4%,0% (inactive),48.8% (inactive),4.9% (inactive),-2% (inactive),23.9% (inactive),8.5% (inactive),-7.1% (inactive),-7.1% (inactive),-3% (inactive),1 (inactive)
CC(=O)OC(C)C[N+](C)(C)C (stereo not given),94% (inactive) and 73.8% (inactive) and 58% (inactive),94.5% and 73.8% and 92.8%,1.5% (inactive),3.2%,-0.3% (inactive),-1.9% (inactive),4.4% (inactive),5.7% (active),-6.13% (inactive),-21.3% (inactive),-8.2% (inactive),19.2% (inactive),-2% (inactive),0.9 (inactive)
Cc1c(NC(C)C)c(=O)n(-c2ccccc2)n1C,102% (inactive) and 160% (inactive),100% and 89.9%,3.6% (inactive),7%,0.4% (inactive),3.8% (inactive),4% (inactive),-0.1% (active),-11% (inactive),-10% (inactive),-1.3% (inactive),16.7% (inactive),,
O=c1c(O)c(-c2ccc(O)c(O)c2)oc2cc(O)cc(O)c12,49.9% (inactive) and 67.9% (inactive),108% and 73.7%,2.6% (inactive),1.7%,-2.9% (inactive),81.4% (active),42.7% (active),5.9% (inactive),4.5% (inactive),70.2% (active),46.2% (inactive),26.1% (active),2% (inactive),0.9 (inactive)
CCN(CC)CCNC(=O)c1ccc(NC(C)=O)cc1,46.9% (inactive),102%,-1.2% (inactive),1%,0.3% (inactive),23% (inactive),23.1% (inactive),1.6% (inactive),18.3% (inactive),25.6% (inactive),19.5% (inactive),3.51% (inactive),-3% (inactive),1 (inactive)
C[N+](C)(C)CCCCCC[N+](C)(C)C,28% (inactive) and 143% (inactive) and 127% (inactive),48% and 87.6% and 90.7%,-0.3% (inactive),-1.6%,0.75% (inactive),10.7% (inactive),-10.2% (inactive),-1.6% (inactive),13.3% (inactive),-4.3% (inactive),5.4% (inactive),12.6% (inactive),0% (inactive) and -2% (inactive),1 (inactive)
Cc1c(N(C)CS(=O)(=O)O)c(=O)n(-c2ccccc2)n1C,109% (inactive) and 141% (inactive) and 63.8% (inactive),100% and 88.3% and 95.6%,-0.4% (inactive),0.9%,-0.6% (inactive),1.05% (inactive),-53.1% (inactive),2.4% (inactive),3% (inactive),23.9% (inactive),3.35% (inactive),19.3% (inactive),,
NCCS,22.7% (inactive) and 38.2% (inactive),94.3% and 106%,0.2% (inactive),3.8%,2.9% (inactive),-8.4% (inactive),-3.5% (inactive),-3.8% (inactive),2.53% (inactive),-332% (inactive),-14.1% (inactive),-14% (inactive),-2% (inactive),1 (inactive)
C[C@H]1c2cccc(O)c2C(O)=C2C(=O)[C@]3(O)C(O)=C(C(N)=O)C(=O)[C@@H](N(C)C)[C@@H]3[C@@H](O)[C@@H]21,95% (inactive) and 57.5% (inactive) and 31.3% (inactive),76.2% and 97.6% and 73.5%,-0.3% (inactive),3.8%,-0.5% (inactive),92.4% (active),-4.2% (inactive),2.6% (inactive),68.1% (active),61.1% (active),90.9% (active),9.31% (inactive),-1% (inactive),1 (inactive)
COC(=O)[C@@H]1[C@H]2C[C@H]3c4[nH]c5ccccc5c4CCN3C[C@@H]2CC[C@@H]1O,80.6% (inactive) and 73.2% (inactive) and 41.3% (inactive),101% and 81.3% and 96.5%,1% (inactive),0.4%,1.1% (inactive),-73.5% (inactive),10.7% (inactive),-0.7% (inactive),13.8% (inactive),18.3% (inactive),-9.4% (inactive),2.13% (inactive),0% (inactive),1.1 (inactive)
Cc1ccc(C(=O)Nc2ccc(S(=O)(=O)O)c3cc(S(=O)(=O)O)cc(S(=O)(=O)O)c23)cc1NC(=O)c1cccc(NC(=O)Nc2cccc(C(=O)Nc3cc(C(=O)Nc4ccc(S(=O)(=O)O)c5cc(S(=O)(=O)O)cc(S(=O)(=O)O)c45)ccc3C)c2)c1,42.8% (inactive) and 57% (inactive),89.5% and 106%,-3.6% (inactive),-0.5%,1.6% (inactive),-23.9% (inactive),6% (inactive),36.3% (active),-17.7% (inactive),-22.7% (inactive),8.3% (inactive),27.5% (active),96% (active),1 (inactive)
O=C1CCc2cc(OCCCCc3nnnn3C3CCCCC3)ccc2N1,56.8% (inactive) and 129% (inactive) and 31.4% (inactive),104% and 87.2% and 96.2%,1.1% (inactive),1%,-1.5% (inactive),-19.3% (inactive),0.2% (inactive),-1.1% (inactive),-0.27% (inactive),36.4% (inactive),-12.1% (inactive),1.01% (inactive),-1% (inactive),1 (inactive)
Cc1cc(C(C)(C)C)c(O)c(C(C)(C)C)c1,72.6% (inactive),95.9%,1.4% (inactive),0.1%,-0.6% (inactive),-7.15% (inactive),-2.9% (inactive),14.2% (inactive),10.4% (inactive),3.9% (inactive),-5.5% (inactive),14.6% (inactive),,
NC(=O)NC(=O)Cc1ccccc1,87.8% (inactive) and 56.5% (inactive),68% and 92%,0.2% (inactive),-0.4%,1.3% (inactive),-10.2% (inactive),2.3% (inactive),-2.2% (inactive),-3.67% (inactive),38.8% (inactive),-11.6% (inactive),7.97% (inactive),,
CC(N)C(=O)OC(C)(C)Cc1ccc(Cl)cc1 (stereo not given),159% (inactive),87.1%,8% (inactive),3.3%,4.8% (inactive),7.1% (inactive),-6.7% (inactive),5.8% (inactive),50% (active),13.1% (inactive),20.6% (inactive),-7.62% (inactive),,
CC(=O)N[C@@H](CS)C(=O)O,106% (inactive) and 79.1% (inactive),72.7% and 91.5%,2.6% (inactive),-1.4%,0.8% (inactive),-18.8% (inactive),18% (inactive),0.7% (inactive),-0.95% (inactive),0.1% (inactive),7.4% (inactive),-17.2% (inactive),0% (inactive),0.9 (inactive)
